Screening results from PubChem BioAssay.
MCF10A rereplic: DNA re-replication induction in MCF 10a cells; MCF 10A DNA re-replication, Hoechst nuclear intensity, 48 h; Potency, µM (series often up to 46.1 µM), for inactives: top-dose activity, positive = re-replication, most hits filed as activators; 350,000 compounds, 2.9% hits; AID 624296; note: potency is the fitted concentration of half-maximal effect; % of control where 0% means no effect; nearly all actives have a fitted effect of over 50% in size
VP16 counter: Gal4-VP16 reporter inhibition counter-screen; Drosophila S2 Gal4-VP16 UAS-luciferase, luminescence, 20 h; Potency, µM (highest dose often 53.6 µM), for inactives: at the top dose activity, negative = inhibition, actives largely listed as inhibitors; 310,000 compounds, 3.5% hits; AID 2546;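 note: Gal4-VP16 expression switched on by copper sulfate through the metallothionein promoter; potency is the fitted concentration of half-maximal effect; % is set by controls: 0 for no effect and ±100 for the full control effect; nearly all actives have a fitted effect of over 50% in size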
RORgamma inh: blocks mouse ROR gamma transcriptional activity. Drosophila S2 Gal4-RORgamma UAS-luciferase reporter, 20 h. AID 2551. P51450. Potency, µM (series often up to 53.6 µM), for the others: at the highest dose activity change, negative = inhibition, usual class: inhibitors. 310,000 compounds, 5.4% hits; note: potency is the fitted concentration of half-maximal effect; % is set by controls: 0 for no effect and ±100 for the full control effect; nearly all actives have a fitted effect of over 60% in size
Target sequence (P51450 whole entry, looked up, the tested form may be a part): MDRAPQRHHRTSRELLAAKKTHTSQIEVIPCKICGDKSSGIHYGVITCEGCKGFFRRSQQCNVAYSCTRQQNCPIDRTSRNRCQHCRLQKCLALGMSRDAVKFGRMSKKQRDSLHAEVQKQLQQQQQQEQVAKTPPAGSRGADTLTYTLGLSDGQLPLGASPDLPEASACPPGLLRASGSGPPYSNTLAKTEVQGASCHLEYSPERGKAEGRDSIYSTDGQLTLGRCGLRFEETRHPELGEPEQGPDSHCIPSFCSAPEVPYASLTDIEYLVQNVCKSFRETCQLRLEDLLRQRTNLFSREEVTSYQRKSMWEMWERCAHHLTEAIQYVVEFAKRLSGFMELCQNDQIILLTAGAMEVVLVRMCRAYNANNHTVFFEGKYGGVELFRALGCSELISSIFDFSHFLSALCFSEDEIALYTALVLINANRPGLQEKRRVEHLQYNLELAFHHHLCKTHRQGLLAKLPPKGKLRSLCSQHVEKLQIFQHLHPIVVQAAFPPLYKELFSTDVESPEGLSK
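Drosophila Schneider cells stably carrying a metallothionein-driven Gal4 DBD–ROR gamma fusion and a UAS-Photinus luciferase reporter were exposed to compound for 1 hr, then induced with copper sulfate (700 uM final) for 20 hr at ambient temperature before luminescence reading.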
IL1B secr inh: blocks inflammasome-driven IL-1 beta release | 360,000 compounds, 4.7% hits | activity change, % at 57.5 µM | THP-1 LPS/ATP IL-1B secretion, AlphaLISA, 16 h; stronger effect = lower value; in the data active = activity change below about -50%; inconclusive = mostly about -30% to -49%; note: % is set by controls: 0 for no effect and ±100 for the full control effect
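Secreted IL-1B measured by AlphaLISA bead assay after 16 h compound exposure of THP-1 cells; compounds (final up to 57.5 uM) added 1 h before LPS (250 ng/mL) and ATP (1.25 mM) stimulation; lower signal means less secretion.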
SW480 rerep: inducers of DNA re-replication in SW480 colon cancer cells; SW480 DNA re-replication, Hoechst DNA content imaging, 48 h; Potency, µM (titrated, usually from 46.1 µM), for inactives: at the top dose re-replication activation, usual class: activators; 340,000 compounds, 1.8% hits; AID 624297; note: potency is the fitted concentration of half-maximal effect; % of control where 0% means no effect; nearly all actives have a fitted effect of over 55% in size
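SW480 cells exposed to compounds for 48 hr at 37 C, 5% CO2, then Hoechst-stained 40 min. Nuclear DNA content imaged by fluorescence scanning (405 nm excitation, 500-530 nm emission); re-replication scored as increased high-intensity nuclei.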
Numbers without * were called inactive; ? = inconclusive; · = no result given; ! = repeats disagree; [ ] = remark or other dose. The list is not random: actives were taken first. Their share in the collection is about 11%. Unless noted, calls come from the whole dose curve; as a rule, active = well fitted curve in the direction sought with a large enough effect; inconclusive = small, poorly fitted or top-dose-only effect, or another doubt; inactive = no such curve, though single readings can be large; an effect the other way counts as inactive or inconclusive.

SMILES	MCF10A rereplic	VP16 counter	RORgamma inh	IL1B secr inh	SW480 rerep
CCN(CC)CC#Cc1ccc(C)cc1	-1%	-3%	-8%	25	-4%
COC(=O)c1cn(C(=O)c2ccccc2Cl)c2ccccc12	?	-8%	22%	31	3%
Cc1csc2ncnc(N3CCN(C(=O)Nc4ccc(OC(F)(F)F)cc4)CC3)c12	17%	?	-54%	-71*	5%
Cc1cc(C(=O)N/N=C/C=C/c2ccccc2[N+](=O)[O-])c(C)o1	-2%	?	?	-24	2%
CC1CCN(c2[nH]c(=S)c(C#N)c3c2CCCC3)CC1	-5%	?	7.1µM*	7	-1%
Cc1ccc(C(=O)NCC(=O)Nc2ccc(S(=O)(=O)Nc3cc(C)nc(C)n3)cc2)cc1	7%	·	·	-1	4%
Cc1cc(C)c(NC(=S)NC(=O)c2ccc(-c3ccccc3)cc2)c(C)c1	?	5.6µM*	4.5µM*	-17	-3%
O=C(Cc1ccc(F)cc1)N1CCC(CC2CC(c3cccc(Br)c3)=NO2)(C(=O)NCC2CCCCC2)CC1 (configuration not stated)	12%	-3%	?	?	1%
Cc1ccc(NC(=O)Cn2ncc(Cl)c(Cl)c2=O)cc1S(=O)(=O)N1CCCCC1	4.1µM*	·	·	-75*	8.2µM*
O=C(NC(NC(=S)Nc1c(Cl)cc(Cl)cc1Cl)C(Cl)(Cl)Cl)OCc1ccccc1 (configuration not stated)	13µM*	5.6µM*	7.1µM*	-58*	?
O=C(O)c1ccccc1C(=O)Nc1cc(-c2ccccc2)[nH]n1	1%	-2%	3%	0	-1%
CCCn1c(C(C)Nc2nc(-c3ccc(Cl)c([N+](=O)[O-])c3)cs2)nc2ccccc21 (configuration not stated)	?	?	13µM*	-16	-10%
CC(C)=CCC/C(C)=C/CO/N=C1/[C@H]2O[C@@H]2[C@@H](O)[C@H]2[C@H]1CCn1c(=O)n(C)c(=O)n12	·	0%[10 µM]	32%[10 µM]	·	·
CCOC(=O)c1ccc(-n2c(O)c(/C=N/NC(=O)C3COc4ccccc4O3)c3ccccc3c2=O)cc1 (configuration not stated)	29%	2.8µM*	2.5µM*	36	?
CCNC1CCC(Nc2ccnc3cc(Cl)ccc23)CC1 (configuration not stated)	13%	·	·	-98*	?
COc1cc2nc(CN(C)Cc3nc4ccccc4c(=O)[nH]3)[nH]c(=O)c2cc1OC	?	3.5µM*	1.6µM*	6	16µM*
FC(F)(F)c1ccccc1-c1cc(NCc2cccs2)ncn1	·	2%	13%	·	·
CC(C)(C)c1ccc(S(=O)(=O)CC(O)CSc2nc3c(cc2C#N)CCCC3)cc1 (configuration not stated)	7%	-7%	15%	16	0%
CC1=CC(C)(C)Nc2ccc(C)cc21	-3%	-4%	-1%	0	-4%
NC(c1csc(Nc2cc(NCc3ccco3)ncn2)n1)c1ccccc1Cl (configuration not stated)	·	·	·	-79*	·
CC[C@]12c3[nH]c4ccc(OC)cc4c3CCN1C(=O)C(CC(=O)NC/C=C(\C)CCC=C(C)C)C[C@@H]2C(=O)N1CCN(C(=O)C2CC2)CC1 (some centres not stated)	3%	·	·	-62*	27%
Cc1ccc(S(=O)(=O)Nc2cccc(-c3ccc4nncn4n3)c2)cc1	4.1µM*	·	·	24	2.6µM*
Cc1ccc(S(=O)(=O)NNC(=O)c2ccccc2O)cc1	?	4%	11µM*	19	13%
COC(=O)C1=C(C)N(Cc2ccccc2)C(=NCc2cc(OC)c(OC)c(OC)c2)N[C@H]1CCc1ccccc1	-20%	-4%	-18%	-58*	6%
COc1ccc(C(=O)NC(=S)Nc2ccc3[nH]c(=O)[nH]c3c2)c(OC)c1	1%	10%	-6%	-19	-5%
SMILES	MCF10A rereplic	VP16 counter	RORgamma inh	IL1B secr inh	SW480 rerep
O=C(CSc1ncccn1)N/N=C/c1cccs1	0.52µM*	15%	3%	5	?
COc1ccc(OC)c(NC(=O)/C=C/c2ccccc2[N+](=O)[O-])c1	5%	-9%	?	-26	-1%
O=C(NCCCN1CCOCC1)c1cccc(S(=O)(=O)Nc2ccccc2Cl)c1	9%	2%	-12%	3	6%
CN(C)c1ccc(C(=S)NCc2ccco2)cc1	1%	7.9µM*	4µM*	-14	-7%
CCOC(=O)c1sc(NC(=O)CNCc2ccccn2)c(C(=O)OCC)c1C	?	?	7.9µM*	10	16%
CC(C)(C)OC(=O)N1CCC(C(=O)Nc2cccc(C(=O)N3CCOCC3)c2)CC1	2%	·	·	18	-8%
[O-]/C(=C(\C(=S)NCc1ccco1)[n+]1ccccc1)c1ccccc1Br	1%	10%	22µM*	-2	-1%
COc1cc(C2C3C(=O)N(c4ccc(F)cc4)C(=O)C3ON2c2ccccc2)ccc1O (configuration not stated)	14µM*	2%	18%	10	-4%
CC(C)(C)OC(=O)NCCCC[C@H](NC(=O)c1nc[nH]c1C(=O)NC(c1ccccc1)c1ccccc1)C(=O)OC(C)(C)C	26%	?	10µM*	-7	?
Cc1cc(C)nc(SCC(=O)NC2=NN=C(c3ccc(Br)cc3)CS2)n1	10%	-96%	?	-83*	?
Cc1ccc(S(=O)(=O)N2CCCCC2)cc1C(=O)OC(C)C(=O)NC1CCCCC1C (configuration not stated)	0%	·	·	-16	0%
NNC(=O)c1ccc(Cn2cc(Br)cn2)cc1	2%	2%	-23%	13	-4%
c1ccc2c(c1)NCC1CCCN21 (configuration not stated)	?	-6%	0%	15	?
O=C(NC(=S)NCCC1=CCCCC1)c1ccc(Br)o1	12%	?	4.5µM*	-7	-1%
CCc1ccc2nc(N(CCN(C)C)C(=O)/C=C/c3cccs3)sc2c1	?	?	-41%	-81*	?
Cc1ccc(S(=O)(=O)N2C[C@]3(O)C[C@@H]4C(=O)N(c5ccccc5)C(=O)[C@@H]4C[C@]3(OC(=O)NC3CCCC3)C2)cc1	·	·	·	-1	·
Cc1ccc(C2=NN(C(=O)c3ccccc3F)C(c3ccccc3F)C2)cc1 (configuration not stated)	?	-5%	-18%	-16	?
CCc1ccc2[nH]c(=O)c(CN(CCN(CC)CC)C(=O)Nc3ccccc3OC)cc2c1	3%	-1%	-9%	-53*	1%
COc1ccccc1NC(=O)NCCc1c[nH]c2ccccc12	2%	0%	21%	13	-1%
